Assay [1] is described as follows: qHTS assay to identify small molecule agonists of the hypoxia (HIF-1) signaling pathway - cell viability counter screen (AID 1224844; calls by dose curve; also: nearly all actives have a fitted effect of over 50% in size). The essentials:
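HRE-bla ME-180 cells in medium with 0.5% dialyzed FBS were preincubated 5 hrs at 37C, exposed to compounds for 17 hrs, then viability was read as CellTiter-Glo luminescence after 30 min at room temperature, in the reporter wells.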
(In general: qHTS replaces the single test concentration by a dilution series.)

Assay [2] in a line: qHTS assay to identify small molecule agonists of H2AX (AID 1224845; active = well fitted activation curve with a large enough effect in the signal ratio in the repeat runs, not every such curve was filed as active; the % refers to the signal ratio). The essentials:
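Wild-type CHO-K1 cells, plated overnight, exposed 3hr at 37C to 15 concentrations (0.76% DMSO final). Lysed, then HTRF anti-pH2AX (S139) cryptate and anti-H2AX-d2 antibodies, 24 hr room temperature; 665/620 nm emission read.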

Assay [3] can be described thus: qHTS assay to identify small molecule agonists of the hypoxia (HIF-1) signaling pathway (AID 1224846; active = well fitted activation curve with a large enough effect in the signal ratio in the repeat runs, not every such curve was filed as active; the % refers to the signal ratio). The essentials:
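HRE-bla ME-180 cells (beta-lactamase reporter under hypoxia response element) were plated at 2,000 cells/well in medium with 0.5% dialyzed FBS, rested 5 hrs, then given compounds in DMSO for 17 hrs at 37C, 5% CO2. Reporter induction was read with CCF4-AM FRET substrate.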

Assay [4] can be described thus: qHTS assay to identify small molecule antagonists of the estrogen related receptor (ERR) signaling pathway from Tox21 library (AID 1224848). Also: nearly all actives have a fitted effect of over 50% in size. Also: potency is read from the fitted curve at half-maximal effect. Summed up:
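Luminescent reporter read-out (ONE-Glo) from NTP's ERR cell line after 18 h treatment at 37 C with DMSO-dissolved Tox21 compounds; cells pre-plated 6 h beforehand at 2,000 per well.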

Assay [5] can be described thus: qHTS assay to identify small molecule agonists of the estrogen related receptor (ERR) signaling pathway from Tox21 library (AID 1224849; calls by dose curve; also: nearly all actives have a fitted effect of over 15% in size). The settings on record: ERR reporter cell line, ONE-Glo luciferase, 18 h; at 92.4 µM (top of the series) unless noted. Summed up:
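ERR reporter cell line (NTP) seeded, rested 6 h at 37 C/5% CO2, then pinned with Tox21 compounds in DMSO. After 18 h at 37 C, ONE-Glo luciferase luminescence was read following 30 min at room temperature.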

Assay [6] can be described thus: qHTS RealTime-Glo MT Cell Viability Assay in HEK293 cells - 32 hour (AID 1224868). Also: nearly all actives have a fitted effect of over 50% in size. Also: potency is read from the fitted curve at half-maximal effect. Summed up: (§1)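 Reads taken at 0, 8, 16, 24, 32 and 40 h from the same wells. HEK293 cells (600/well) carried RealTime-Glo reagents from seeding, with compound added after a 5 h settle at 37 C.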
Assay [7] can be described thus: A CellTox Green Cytotoxicity Assay to monitor cytotoxicity in HEK293 cells - 0 hour (AID 1224869). Also: nearly all actives have a fitted effect of over 50% in size. The essentials:
(§2)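 HEK293 cells premixed with CellTox Green dye were seeded at 600 cells/well and left 5 h at 37 C/5% CO2 before pin transfer of 23 nL compound in DMSO. Fluorescence from dye bound to dead-cell DNA was read during 40 h treatment.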

Assay [8] in a line: qHTS RealTime-Glo MT Cell Viability Assay in HepG2 cells - 40 hour (AID 1224870). Also: nearly all actives have a fitted effect of over 50% in size. Summed up: (§3)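 HepG2 cells (600/well) mixed with RealTime-Glo MT reagent, settled 5 h at 37 C/5% CO2 before compound addition. Nonlytic NanoLuc luminescence from viable-cell prosubstrate reduction read repeatedly during 40 h treatment at 37 C.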
The nature of assay [9]: qHTS RealTime-Glo MT Cell Viability Assay in HEK293 cells - 40 hour (AID 1224874). Also: nearly all actives have a fitted effect of over 50% in size. Also: potency is read from the fitted curve at half-maximal effect. The following applies: RealTime-Glo luminescence; max response: hits give low values. Summed up: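 HEK293 cells mixed with RealTime-Glo reagents (NanoLuc plus cell-permeant prosubstrate) at 600 cells/well, preincubated 5 h at 37 C/5% CO2, then given 23 nL compound in DMSO. Nonlytic luminescence from viable cells was read at 0, 8, 16, 24, 32 and 40 h.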

Assay [10] in a line: A CellTox Green Cytotoxicity Assay to monitor cytotoxicity in HepG2 cells - 16 hour (AID 1224876). Also: nearly all actives have a fitted effect of over 45% in size. Also: potency is read from the fitted curve at half-maximal effect. The essentials: (§4)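 HepG2 cells were seeded together with the CellTox Green dye at 600 cells/well, left 5 h at 37 C/5% CO2, then given compounds in DMSO. Fluorescence from dye bound to dead-cell DNA was read repeatedly over 40 h of treatment at 37 C.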
Assay [11] can be described thus: qHTS RealTime-Glo MT Cell Viability Assay in HepG2 cells - 32 hour (AID 1224877). Also: nearly all actives have a fitted effect of over 55% in size. Also: potency is read from the fitted curve at half-maximal effect. The essentials: (§5)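 HepG2 suspension premixed with RealTime-Glo reagents is plated at 600 cells per well and left 5 h at 37 C/5% CO2. Compounds in DMSO then go in, and bioluminescence reflecting viable cell number is recorded over 40 h.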
Assay [12] is described as follows: A CellTox Green Cytotoxicity Assay to monitor cytotoxicity in HepG2 cells - 24 hour (AID 1224878). Also: nearly all actives have a fitted effect of over 45% in size. Also: potency is read from the fitted curve at half-maximal effect. The essentials:
as §4

Assay [13] in a line: A CellTox Green Cytotoxicity Assay to monitor cytotoxicity in HepG2 cells - 40 hour (AID 1224879). Also: nearly all actives have a fitted effect of over 40% in size. Also: potency is read from the fitted curve at half-maximal effect. Summed up:
as §4

A short description of assay [14]: qHTS assay to identify small molecule agonists of H2AX - cell viability counter screen (AID 1224847; calls by dose curve; also: top concentration of the series differs between compounds; nearly all actives have a fitted effect of over 30% in size). The essentials:
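Cytotoxicity counter screen in wild-type CHO-K1 cells: a 3 hr compound treatment at 37C across 15 concentrations, followed by CellTiter-Glo luminescence to gauge viable cells.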

The nature of assay [15]: A CellTox Green Cytotoxicity Assay to monitor cytotoxicity in HEK293 cells - 40 hour (AID 1224871). Also: nearly all actives have a fitted effect of over 45% in size. Summed up:
as §2

The nature of assay [16]: qHTS RealTime-Glo MT Cell Viability Assay in HEK293 cells - 16 hour (AID 1224872). Also: nearly all actives have a fitted effect of over 50% in size. Also: potency is read from the fitted curve at half-maximal effect. The essentials: as §1
Assay [17] can be described thus: qHTS RealTime-Glo MT Cell Viability Assay in HepG2 cells - 8 hour (AID 1224873). Also: nearly all actives have a fitted effect of over 55% in size. Summed up: as §3
Assay [18] in a line: A CellTox Green Cytotoxicity Assay to monitor cytotoxicity in HEK293 cells - 24 hour (AID 1224875). Also: nearly all actives have a fitted effect of over 45% in size. The essentials:
as §2

A short description of assay [19]: qHTS RealTime-Glo MT Cell Viability Assay in HepG2 cells - 24 hour (AID 1224867). Also: nearly all actives have a fitted effect of over 50% in size. Summed up: as §5

Values without a mark were called inactive. Records with an inconclusive call do not appear. Calls of active or inactive are those of the source. Unless noted, calls follow the shape of the dose curve; as a rule, active = well fitted curve in the direction sought with a large enough effect in the repeat runs; inconclusive = weak or mixed curves; inactive = no such curve, though single readings can be large; an effect the other way counts as inactive or inconclusive.
% is scaled to controls: 0 for no effect and ±100 for the full control effect.

With `COc1ccc(-c2ccccc2)cc1NNC(=O)OC(C)C`, the Potency result in assay [1], in assay [2], in [7], in assay [8], in assay [10] and in assay [11] was “inactive” throughout. The Potency entry in assay [12] and in assay [13] was “inactive” throughout. In addition, the result in assay [3] was inactive. For the same compound, the figures for the Potency in assay [4], in [6] and in [9] were 31.9 µM (active), 51 µM (active) and 51 µM (active), respectively. Besides, the activity change, positive = activation in assay [5] is -62.9%.

As to `CN1[C@@H]2CC[C@H]1CC(OC(=O)c1cc(Cl)cc(Cl)c1)C2` (some centres undefined), the Potency result in [1], in [14], in [7], in assay [8], in assay [15] and in assay [16] was “inactive” throughout. In addition, the Potency entry in [17] and in assay [18] was “inactive” each time. In addition, the call in [3] was inactive. In addition, the results for the Potency in assay [10], in assay [12] and in assay [13] were 21.3 µM (active), 23.9 µM (active) and 23.9 µM (active), respectively.

For `N#C/C(N)=C(/N)C#N`, the Potency entry in [1], in assay [14], in [4], in assay [19], in [6] and in assay [7] was “inactive” in each case. Moreover, the Potency entry in [8], in [15], in assay [16], in assay [17], in assay [18] and in assay [10] was “inactive” throughout. For the same compound, the Potency result in assay [11], in assay [12] and in [13] was “inactive” in each case. Moreover, the compound was called inactive in assay [3]. Moreover, the activity change, positive = activation in [5] is 0.178%. Further, the max response in assay [9] was 0.894%.

As for `CN1C[C@H](CNC(=O)OCc2ccccc2)C[C@@H]2c3cccc4c3c(cn4C)C[C@H]21`, the Potency entry in [1], in assay [2], in [14], in assay [7], in assay [15] and in [17] was “inactive” in each case. The Potency result in assay [18] was “inactive”. For the same compound, the Potency is 21.3 µM (active) in assay [6]; 21.3 µM (active) in [16]; 23.9 µM (active) in assay [9]; 23.9 µM (active) in [10]; 23.9 µM (active) in assay [11]; 26.8 µM (active) in [12]. Moreover, the Potency in assay [13] is 23.9 µM (active).

As for `OCCCBr`, the Potency entry in [1], in [14], in assay [4], in [19], in [6] and in assay [7] was “inactive” in each case. Also, the Potency result in assay [8], in assay [15], in assay [16], in assay [17], in assay [18] and in assay [11] was “inactive” each time. Also, the Potency result in assay [12] and in assay [13] was “inactive” throughout. Also, the call in [3] was inactive. In addition, in assay [5], the activity change, positive = activation was -6.8%. The max response in [9] was -0.927%.

Regarding `CN(N=O)c1ccc([N+](=O)[O-])cc1`, the Potency result in assay [1], in assay [14], in [19], in assay [6], in assay [7] and in [8] was “inactive” in each case. The Potency entry in assay [15], in assay [17], in assay [18], in assay [10] and in assay [11] was “inactive” in each case. In [3], the result was inactive. Moreover, in assay [9], the max response is -1.54%. For the same compound, the Potency in assay [12] and in assay [13] was 43.6 µM (active) each time.

With `Sc1ccccc1Cl`, the Potency result in [1], in [14], in assay [4], in [19], in [6] and in assay [7] was “inactive” each time. Further, the Potency result in [8], in assay [15], in assay [16], in assay [17], in assay [18] and in [11] was “inactive” each time. The Potency result in [13] is “inactive”. Moreover, in assay [3], the compound was classed as inactive. Besides, the activity change, positive = activation in assay [5] is 1.99% [at 42.5 µM]. Moreover, the max response in [9] is -1.55%.

`O=C(CBr)OCc1ccccc1`: the Potency result in assay [1], in assay [14], in [19], in assay [6], in assay [7] and in [8] was “inactive” in each case. Further, the Potency result in assay [15], in [17], in assay [18], in assay [10], in assay [11] and in assay [12] was “inactive” each time. For the same compound, the Potency entry in [13] was “inactive”. Moreover, in assay [3], the result was inactive.

For the origin of these results see PubChem BioAssay (Tox21).
